Our source for the inhibition values is ChEMBL document CHEMBL1961873, “Compounds: GSK PKIS; Assays: Nanosyn kinase panel” (2012).

The target of assay [1] is T1, Muscle, skeletal receptor tyrosine-protein kinase (Homo sapiens) (UniProt O15146).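 Also: reported value is the mean percent inhibition of MuSK kinase.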
T1 sequence (whole entry): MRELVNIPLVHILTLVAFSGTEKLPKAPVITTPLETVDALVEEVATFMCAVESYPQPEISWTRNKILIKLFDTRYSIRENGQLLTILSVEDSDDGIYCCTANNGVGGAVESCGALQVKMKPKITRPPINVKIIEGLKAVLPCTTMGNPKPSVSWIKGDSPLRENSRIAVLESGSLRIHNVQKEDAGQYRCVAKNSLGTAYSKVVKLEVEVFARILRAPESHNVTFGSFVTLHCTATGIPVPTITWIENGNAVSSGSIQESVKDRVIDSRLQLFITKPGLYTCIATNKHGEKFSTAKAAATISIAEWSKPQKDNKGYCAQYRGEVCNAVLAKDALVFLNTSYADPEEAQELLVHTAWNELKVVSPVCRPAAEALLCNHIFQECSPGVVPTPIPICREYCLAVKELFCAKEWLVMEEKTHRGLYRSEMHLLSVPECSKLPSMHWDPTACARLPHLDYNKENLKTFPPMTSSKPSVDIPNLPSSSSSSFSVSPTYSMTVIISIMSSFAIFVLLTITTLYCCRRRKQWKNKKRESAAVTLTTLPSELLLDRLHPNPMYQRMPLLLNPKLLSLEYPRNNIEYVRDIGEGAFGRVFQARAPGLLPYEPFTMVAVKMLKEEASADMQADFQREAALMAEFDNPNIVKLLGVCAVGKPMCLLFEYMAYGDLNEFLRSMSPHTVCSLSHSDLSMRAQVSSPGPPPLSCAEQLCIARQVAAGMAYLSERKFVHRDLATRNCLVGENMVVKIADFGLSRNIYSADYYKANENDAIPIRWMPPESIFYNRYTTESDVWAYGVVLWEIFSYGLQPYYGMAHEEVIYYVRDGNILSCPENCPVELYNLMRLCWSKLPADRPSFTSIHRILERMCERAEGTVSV
The conditions noted are these: at 1 µM.

The target of assay [2] is Platelet-derived growth factor receptor alpha (Homo sapiens) (UniProt P16234). Particulars: at 0.1 µM.
Sequence of Platelet-derived growth factor receptor alpha (Homo sapiens) (P16234 whole entry): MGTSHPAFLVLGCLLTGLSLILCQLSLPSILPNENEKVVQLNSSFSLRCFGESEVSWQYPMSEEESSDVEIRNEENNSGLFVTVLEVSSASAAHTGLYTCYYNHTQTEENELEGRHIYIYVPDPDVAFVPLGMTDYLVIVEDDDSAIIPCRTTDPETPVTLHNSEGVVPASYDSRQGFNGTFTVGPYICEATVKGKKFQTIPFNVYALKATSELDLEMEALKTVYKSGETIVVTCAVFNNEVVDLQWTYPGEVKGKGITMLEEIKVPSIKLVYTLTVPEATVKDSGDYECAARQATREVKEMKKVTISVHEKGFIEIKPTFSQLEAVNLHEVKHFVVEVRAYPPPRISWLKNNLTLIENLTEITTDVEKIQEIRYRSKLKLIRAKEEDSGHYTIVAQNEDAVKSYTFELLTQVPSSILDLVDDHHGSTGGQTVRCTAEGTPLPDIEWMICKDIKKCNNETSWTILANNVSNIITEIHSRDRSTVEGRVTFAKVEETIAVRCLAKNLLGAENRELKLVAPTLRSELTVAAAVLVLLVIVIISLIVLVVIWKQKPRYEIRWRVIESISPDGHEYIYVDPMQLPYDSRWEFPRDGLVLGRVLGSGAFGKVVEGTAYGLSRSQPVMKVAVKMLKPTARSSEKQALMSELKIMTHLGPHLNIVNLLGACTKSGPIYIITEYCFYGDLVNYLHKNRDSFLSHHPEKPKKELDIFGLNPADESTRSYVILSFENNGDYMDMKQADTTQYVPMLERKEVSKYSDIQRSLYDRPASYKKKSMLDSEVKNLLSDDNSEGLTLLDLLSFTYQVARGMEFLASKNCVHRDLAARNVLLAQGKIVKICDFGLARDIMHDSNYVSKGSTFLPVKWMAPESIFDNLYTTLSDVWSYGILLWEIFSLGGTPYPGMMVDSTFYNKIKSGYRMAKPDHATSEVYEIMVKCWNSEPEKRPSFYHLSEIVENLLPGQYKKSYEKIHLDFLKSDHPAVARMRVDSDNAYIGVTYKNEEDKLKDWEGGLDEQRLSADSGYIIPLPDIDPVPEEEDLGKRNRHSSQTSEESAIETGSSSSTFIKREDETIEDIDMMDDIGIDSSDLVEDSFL
The target is the same in assay [3]. The conditions noted are these: at 1 µM.
Assay [4] has as its system Platelet-derived growth factor receptor alpha (Homo sapiens), P16234 [D842V]. The conditions noted are these: at 0.1 µM.
For assay [5] the test system is unchanged. The conditions noted are these: at 1 µM.
Assay [6] has as its system Platelet-derived growth factor receptor alpha (Homo sapiens), P16234 [T674I]. The conditions noted are these: at 0.1 µM.
For assay [7] the test system is unchanged. The conditions noted are these: at 1 µM.
The test system of assay [8] is Platelet-derived growth factor receptor alpha (Homo sapiens), P16234 [V561D]. Particulars: at 0.1 µM.
Sequence of Platelet-derived growth factor receptor alpha (Homo sapiens), P16234 [V561D] (P16234 whole entry V561D): as the sequence (P16234 whole entry) above, with V561D counted along it
Assay [9] shares this test system. Particulars: at 1 µM.
For assay [10], the target named is Platelet-derived growth factor receptor beta (Homo sapiens) (UniProt P09619). Particulars: at 0.1 µM.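 Also: reported value is the mean percent inhibition of the kinase.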
Sequence of Platelet-derived growth factor receptor beta (Homo sapiens) (P09619 whole entry): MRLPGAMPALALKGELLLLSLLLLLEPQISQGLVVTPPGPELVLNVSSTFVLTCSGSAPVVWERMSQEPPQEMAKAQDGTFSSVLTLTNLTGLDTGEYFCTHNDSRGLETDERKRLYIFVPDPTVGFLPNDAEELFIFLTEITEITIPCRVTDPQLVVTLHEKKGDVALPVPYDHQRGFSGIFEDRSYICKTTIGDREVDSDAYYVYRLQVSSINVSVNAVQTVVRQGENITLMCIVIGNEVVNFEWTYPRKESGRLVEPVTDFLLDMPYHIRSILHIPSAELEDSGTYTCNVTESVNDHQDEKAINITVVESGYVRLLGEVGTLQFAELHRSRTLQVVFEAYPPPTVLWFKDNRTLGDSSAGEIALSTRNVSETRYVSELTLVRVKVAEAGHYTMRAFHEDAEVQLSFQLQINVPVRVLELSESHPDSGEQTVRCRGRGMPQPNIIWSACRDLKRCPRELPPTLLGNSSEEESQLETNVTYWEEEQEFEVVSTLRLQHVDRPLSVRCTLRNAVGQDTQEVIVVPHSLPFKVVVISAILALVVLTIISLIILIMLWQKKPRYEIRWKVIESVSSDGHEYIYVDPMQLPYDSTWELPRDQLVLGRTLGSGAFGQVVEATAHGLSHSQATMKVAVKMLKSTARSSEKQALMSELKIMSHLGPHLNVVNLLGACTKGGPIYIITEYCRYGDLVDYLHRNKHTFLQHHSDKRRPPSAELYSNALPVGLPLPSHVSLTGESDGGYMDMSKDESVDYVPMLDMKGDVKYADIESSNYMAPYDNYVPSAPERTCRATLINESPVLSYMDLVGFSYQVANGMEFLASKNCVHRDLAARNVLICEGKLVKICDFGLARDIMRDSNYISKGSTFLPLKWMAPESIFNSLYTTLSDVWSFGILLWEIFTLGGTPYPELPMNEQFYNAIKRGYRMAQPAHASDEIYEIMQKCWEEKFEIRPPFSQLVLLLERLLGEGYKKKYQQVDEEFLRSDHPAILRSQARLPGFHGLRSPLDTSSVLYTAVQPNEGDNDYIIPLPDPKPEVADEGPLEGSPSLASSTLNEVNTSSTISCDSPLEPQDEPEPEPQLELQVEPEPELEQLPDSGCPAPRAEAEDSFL

Sequence of Platelet-derived growth factor receptor alpha (Homo sapiens), P16234 [D842V] (P16234 whole entry D842V): as the sequence (P16234 whole entry) above, with D842V counted along it
Sequence of Platelet-derived growth factor receptor alpha (Homo sapiens), P16234 [T674I] (P16234 whole entry T674I): as the sequence (P16234 whole entry) above, with T674I counted along it

For the molecule `CCCN(CCS(C)(=O)=O)Cc1ccc(-c2ccc3ncnc(Nc4ccc(OCc5cccc(F)c5)c(Cl)c4)c3c2)o1`, the inhibition is 2.34% in assay [1]; 7.21% in [2]; 16.2% in assay [3]; 3.62% in [4]; 5.72% in assay [5]; 4.68% in assay [6]. For the same molecule, the inhibition came out at 4.67% in assay [7], 2.84% in assay [8], 7.4% in assay [9] and 3.14% in [10].

As for `COc1ccc(CNC(=O)c2ccc(-c3cc(-c4nnc(C)o4)ccc3C)cc2)cc1`, the inhibition was -7.05% in [1]; 12.6% in assay [2]; 16.5% in [3]; 3.66% in [4]; 3.96% in assay [5]; 5.1% in assay [6]. The inhibition was 6.47% in assay [7], 7.3% in assay [8], 4.07% in assay [9] and 8.68% in assay [10].

As to `COc1ccc(-c2cc3c(N)ncnc3o2)cc1`, the inhibition is 2.3% in [1]; -1.4% in assay [2]; 16.5% in assay [3]; 2.85% in [4]; 9.77% in assay [5]; 1.44% in assay [6]. Also, the inhibition in assay [7] stood at 4.01%; in assay [8] it was 3.4%; in [9] it was 19.1%; in assay [10], 1.93%.

On to `O=S(=O)(CCNCc1ccc(-c2ccc3ncnc(Nc4ccc(OCc5cccc(F)c5)c(Cl)c4)c3c2)o1)c1ccccc1`, for which the inhibition in assay [1] is 5.15%; in assay [2] it was 11.9%; in assay [3], 19%; in [4], 3.35%; in assay [5] it was 6.47%; in assay [6], 7.8%. The inhibition in [7] is 12.8%; in assay [8], 3.09%; in [9], 8.1%; in assay [10], 5.51%.

With `COc1cccc(-c2c[nH]c3c(N/N=C/c4ccncc4)ncnc23)c1`, the inhibition stood at 48.8% in assay [1]; 64% in assay [2]; 82.8% in [3]; 72.2% in assay [4]; 94.4% in assay [5]; 21.8% in assay [6]. Moreover, the inhibition in assay [7] was found to be 82.2%; in assay [8], 59.7%; in assay [9], 93%; in assay [10], 55%.

As for `COc1ccc2[nH]c3c4[nH]c5ccc(OC)cc5c4c4c(c3c2c1)C(=O)NC4=O`, the inhibition stood at 11.8% in assay [1]; 81.1% in [2]; 83.5% in assay [3]; 94.8% in assay [4]; 96.3% in assay [5]; 65.7% in assay [6]. In addition, the inhibition in [7] came out at 94.3%; in assay [8] it was 93.8%; in assay [9] it was 96.8%; in assay [10], 78.2%.

With `Nc1nc(-c2cccc(Cl)c2)c(-c2ccc3ncccc3n2)s1`, the inhibition in [1] was 2.14%; in assay [2], 8.04%; in assay [3] it was 28.3%; in assay [4] it was 8.3%; in [5], 40.8%; in [6], 5.77%. The inhibition in assay [7] was 9.67%; in [8], 9.61%; in [9] it was 26.7%; in assay [10], 5.64%.

As for `CCn1cc(-c2ccnc3[nH]ccc23)c(-c2cccc(NC(=O)Nc3ccc(OCc4ccccc4)cc3)c2)n1`, the inhibition is -5.2% in assay [1]; 1.29% in assay [2]; 7.03% in [3]; 1.41% in [4]; 2.72% in [5]; 0.5% in assay [6]. Moreover, the inhibition was 1.13% in assay [7], -0.44% in assay [8], 1.14% in assay [9] and 2.04% in assay [10].

Consider `NS(=O)(=O)c1ccc(N/N=C2\C(=O)Nc3ccc4ncccc4c32)cc1`, for which the inhibition in [1] was determined as 49.5%; in assay [2], 58.9%; in assay [3], 82.2%; in [4], 63.4%; in assay [5], 92.3%; in assay [6], 16.7%. For the same molecule, the inhibition amounted to 73.6% in assay [7], 54.5% in assay [8], 92.4% in assay [9] and 63.2% in [10].

Take `CN(C)CCOc1ccc(-c2nc(-c3ccncc3)c(-c3ccc4c(c3)CC/C4=N\O)[nH]2)cc1`: the inhibition came to 3.72% in [1]; 8.1% in [2]; 15.9% in [3]; 0.79% in assay [4]; 3.47% in assay [5]; 3.47% in assay [6]. For the same molecule, the inhibition in assay [7] stood at 8.38%; in [8], 2.97%; in [9], 5.35%; in assay [10], 4.84%.

For `Cc1cccc(Nc2ncc(-c3ccccc3)o2)c1`, the inhibition is 5.58% in assay [1]; 7.16% in assay [2]; 29.9% in assay [3]; 1.63% in assay [4]; 5.43% in [5]; 7.94% in assay [6]. The inhibition in assay [7] worked out at 50.3%; in assay [8], 22.5%; in assay [9], 48.7%; in assay [10] it was 7.93%.

Consider `N#Cc1c(NC(=O)CN2CCOCC2)sc2c1CCCC2`, for which the inhibition in [1] worked out at 5.38%; in assay [2] it was 6.84%; in assay [3], 10.4%; in [4] it was 3.81%; in assay [5], 4.78%; in [6], 6.89%. Besides, the inhibition in assay [7] was determined as 9.82%; in assay [8], 4.95%; in [9], 3.92%; in assay [10], 2.42%.

Consider `COc1ccc(-c2oc3ncnc(N)c3c2-c2ccc(NC(=O)Nc3cc(C(F)(F)F)ccc3F)cc2)cc1`, for which the inhibition in [1] is 101%; in assay [2], 38.6%; in assay [3] it was 88.9%; in assay [4], 6.4%; in [5], 54.4%; in assay [6], 18%. The inhibition in assay [7] is 72.1%; in assay [8], 26.6%; in assay [9], 86.2%; in [10], 20.2%.

As to `COc1cccc(-n2ncc3c(N/N=C/c4ccc(F)cc4)ncnc32)c1`, the inhibition was 9.49% in assay [1]; 15.8% in assay [2]; 42.1% in assay [3]; 9.48% in [4]; 45.4% in assay [5]; 9.07% in assay [6]. Moreover, the inhibition in [7] worked out at 29.6%; in assay [8], 8.4%; in assay [9], 37.1%; in assay [10], 12.8%.

Regarding `FC(F)(F)c1cccc(-c2nn3ncccc3c2-c2ccnc(Nc3ccc4c(c3)OCCO4)n2)c1`, the inhibition in assay [1] was found to be 2.21%; in assay [2], 5.63%; in [3], 15.1%; in assay [4] it was 3.38%; in [5] it was 5.8%; in assay [6], 2.79%. Besides, the inhibition in assay [7] came to 3.91%; in assay [8], 1.96%; in [9], 15.8%; in assay [10], 6.05%.

Regarding `Nc1nc(-c2ccc(F)cc2)c(-c2ccc3ncccc3n2)s1`, the inhibition amounted to 7.29% in assay [1]; 16.9% in [2]; 51.7% in assay [3]; 14.4% in [4]; 61.6% in assay [5]; 9.38% in assay [6]. Also, the inhibition in assay [7] was 11.5%; in assay [8] it was 13.2%; in assay [9] it was 49.5%; in assay [10], 10.9%.
